# From article PMC7819943, “Rice protein-binding microarrays: a tool to detect cis-acting elements near promoter regions in rice”
# Whole data set: some 68,000 sequences, median “fluorescence intensity (a.u.)” near 9,100, cut for the highest 2% near 16,000. The sample as a whole holds a higher share of the highest values than the screen did.
# Molecular target: OsWRKY34 (Oryza sativa, UniProt Q0JBA9 1-250)
# Experiment: protein-binding microarray (RPBM); PBS, 2% BSA, 51.3 ng/ul salmon testes DNA, 50 uM zinc acetate, 200 nM TF, 25 C, 1 h; high values mean tight binding
# Conditions: protein: recombinant; tags: N-terminal polyhistidine and DsRed monomer fusion (pET32a); label: CyDye5-dUTP incorporated in the synthesized complementary strand; 3' TTTTT single-stranded linker to array surface; dsDNA, one strand shown
# Outline: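 A custom Agilent array was converted to double-stranded form by primer extension with Cy5-dUTP and blocked with 2% BSA. Protein at 200 nM in PBS with 2% BSA, salmon testes DNA and 50 µM zinc acetate was applied for 1 h at 25 °C, followed by washing. The proteins were polyhistidine–DsRed N-terminal fusions of transcription factors, expressed in E. coli BL21-CodonPlus and Ni–NTA-purified. The binding signal is per-feature fluorescence intensity (arbitrary units) from an Axon 4000B scanner.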
# Sequence of OsWRKY34 (Q0JBA9 entry or part of it): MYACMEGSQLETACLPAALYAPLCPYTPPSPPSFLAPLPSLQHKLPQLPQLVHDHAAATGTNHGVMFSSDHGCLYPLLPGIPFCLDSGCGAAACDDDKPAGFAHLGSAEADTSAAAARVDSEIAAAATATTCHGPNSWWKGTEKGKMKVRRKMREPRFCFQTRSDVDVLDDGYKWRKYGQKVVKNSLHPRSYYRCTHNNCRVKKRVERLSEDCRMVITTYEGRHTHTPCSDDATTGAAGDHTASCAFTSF
row,Sequence,binding signal
1,AACTACAACTATCTTGTTTTTATTTACACGCTTTTCAAACCGGAGTCACCTAGTGCAG,8620 fluorescence intensity (a.u.)
2,TGTTCTTGAGTTGCTTATATATGGCCTTCTAGCTCAGCTCCGGAGTCACCTAGTGCAG,8540 fluorescence intensity (a.u.)
3,AATTAGTTTCTTGCTTCTTCTTTTTTCTTTTCTTTTTCATCGGAGTCACCTAGTGCAG,8210 fluorescence intensity (a.u.)
4,GCGGGGTTGATTTCTGACTGAGATTTTGTTTTTCTTTTCTCGGAGTCACCTAGTGCAG,14000 fluorescence intensity (a.u.)
5,TCACGGCCCCGCCGACCTCACGTCACCTTTTGTTGCGAGTCGGAGTCACCTAGTGCAG,8110 fluorescence intensity (a.u.)
6,ACGACCCTCTACATGTTGCTGCTGGCAGCCGCTCCCTCTCCGGAGTCACCTAGTGCAG,8660 fluorescence intensity (a.u.)
7,CACTCCACCATTGTCATCTTTACTATCGGTAATTGTTGATCGGAGTCACCTAGTGCAG,8440 fluorescence intensity (a.u.)
8,ACCTTCACTATTTTTTTTGATTTTTTTCTTTTTTTTTTAACGGAGTCACCTAGTGCAG,12200 fluorescence intensity (a.u.)
9,AGATGACGCCGTTGACTTTTTATCACATGTTTAACCATTCCGGAGTCACCTAGTGCAG,42300 fluorescence intensity (a.u.)
10,CTCTCTCCTACTGTAGGCCACCACCACCGCGACCGCACGACGGAGTCACCTAGTGCAG,9340 fluorescence intensity (a.u.)
11,TTTTCTCCTTTCGCGTTGCGTCCGCGATCCGATCGATCGACGGAGTCACCTAGTGCAG,9560 fluorescence intensity (a.u.)
12,CACCACCGTGCACTTCACAATTCACACTACTCCTTCAGATCGGAGTCACCTAGTGCAG,8340 fluorescence intensity (a.u.)
13,TCGTTACATGTTCTTTCATTCTCGTATTGCATTATCTGCTCGGAGTCACCTAGTGCAG,9260 fluorescence intensity (a.u.)
14,GACACATCTTAGTTTCATGAATTTGCACAAGAATTGCATGCGGAGTCACCTAGTGCAG,10800 fluorescence intensity (a.u.)
15,GAAGCCATATCATCTTAATTGTTTTTAGCTCTTCTCTCATCGGAGTCACCTAGTGCAG,10300 fluorescence intensity (a.u.)
16,ATATATATATATATATATATATATATATATATGCGCAGAGCGGAGTCACCTAGTGCAG,9140 fluorescence intensity (a.u.)
17,ATATTGTTGACTTTTTAGCACATGTTTAACCGTTCATCTTCGGAGTCACCTAGTGCAG,19600 fluorescence intensity (a.u.)
18,CTCTTGGCGATTTGCGGAAGTTGTTGTTGTCCCCTTGCTCCGGAGTCACCTAGTGCAG,8060 fluorescence intensity (a.u.)
19,TCCTTAGCTCCGCGGATTTGTTCACCATCACCACCATCACCGGAGTCACCTAGTGCAG,8780 fluorescence intensity (a.u.)
20,CTAGGAGGAGGATTAGTTCTTGCGCATCGCTTCTGAGCTCCGGAGTCACCTAGTGCAG,8200 fluorescence intensity (a.u.)
21,TGTTCGCGTCCATCGTTGACTTTTTCAACGCCATGCACGCCGGAGTCACCTAGTGCAG,30900 fluorescence intensity (a.u.)
22,AGCCTATTTCATTTGATATATCATGGTGCATGATCTAATTCGGAGTCACCTAGTGCAG,11100 fluorescence intensity (a.u.)

row,Sequence,binding signal
1,TGTTTGCTTATTACTATTTTTTTTGGGGCGGGAAATTAAACGGAGTCACCTAGTGCAG,14100 fluorescence intensity (a.u.)
2,TGGCGCGTGGGAGGGTCAGCCTAGGGCGTCGGAGGGGCGGCGGAGTCACCTAGTGCAG,13400 fluorescence intensity (a.u.)
3,CTCCATCCGTTTTAAAATGTTTGACACCGTTGACTTTTTACGGAGTCACCTAGTGCAG,27300 fluorescence intensity (a.u.)
4,ATCGGTGGTGGTGGTGGTGGTGGCCATGAGTCTCGTTTGACGGAGTCACCTAGTGCAG,27500 fluorescence intensity (a.u.)
5,ATGTTTTTTTTTGGGTCGCTTTCTTTGTGTGTGTATATATCGGAGTCACCTAGTGCAG,16400 fluorescence intensity (a.u.)
6,TGCCACCACCTTACCCTTTGCCAACATGCATCCGCTCCAACGGAGTCACCTAGTGCAG,19100 fluorescence intensity (a.u.)
7,ATTGGATCCGGGGAGGAGGAGGTGGGGTTCGGTTTCGTGCCGGAGTCACCTAGTGCAG,11600 fluorescence intensity (a.u.)
8,CTCTTGCTCTGCTCTGTTTTTGGCCCATCCTCACCCACAACGGAGTCACCTAGTGCAG,10600 fluorescence intensity (a.u.)
9,GTCATCCTCTCCATCCCCTCGTCGTCGTCCGCTCGCCTCTCGGAGTCACCTAGTGCAG,8250 fluorescence intensity (a.u.)
10,CGCCCCTTGATTCGCCTCGTTTTTTCTTTTCCCTTTTTTTCGGAGTCACCTAGTGCAG,9920 fluorescence intensity (a.u.)
11,AAGGCTTATCACTTCGATTTTTATTTTAGTCCTTGTACTTCGGAGTCACCTAGTGCAG,8460 fluorescence intensity (a.u.)
12,GGGGTAATTTCTCTGTGTTTTGAGTTGAGGGAGATAATTCCGGAGTCACCTAGTGCAG,16900 fluorescence intensity (a.u.)
13,ATTTATTTTGGGATGGGGAGGGAGACAACTACAGTGTTTCCGGAGTCACCTAGTGCAG,18200 fluorescence intensity (a.u.)
14,CCCTCCCCTCTGCTTCCGTTCCCTTGGGTTGGGTTGTGTTCGGAGTCACCTAGTGCAG,8480 fluorescence intensity (a.u.)
15,CTATGATTGGTCAAGTGCTGTTGCTATTTCTCTGCTGATACGGAGTCACCTAGTGCAG,10200 fluorescence intensity (a.u.)
16,ACTTTTCTACACACATAAACTTCTAACTTTTTCATCACATCGGAGTCACCTAGTGCAG,13400 fluorescence intensity (a.u.)
17,TTTGTTTCTTGTTCTAGAGGGTTTCCTAAGGTGTTTAGGACGGAGTCACCTAGTGCAG,9940 fluorescence intensity (a.u.)
18,TCCGCTGCCTTCGATTCTTGGTAAGCCCCTAATTCTCCTTCGGAGTCACCTAGTGCAG,8420 fluorescence intensity (a.u.)
19,GGCCGGGCGAGGCGCTGGGAGGTGGCGGCTAGCGGCGGGGCGGAGTCACCTAGTGCAG,8500 fluorescence intensity (a.u.)
20,AATTCCGGTGGTTCACCGCCGGTGAGGGTTGGAGGAGGGGCGGAGTCACCTAGTGCAG,8160 fluorescence intensity (a.u.)
21,AGATTTTTTTGAACTTTCTGTCTGGGTCGGCTGTTTGTGTCGGAGTCACCTAGTGCAG,10500 fluorescence intensity (a.u.)
22,ACGTCTCCACCACCACCACCGGCCAAACGCCGACCTCATCCGGAGTCACCTAGTGCAG,9450 fluorescence intensity (a.u.)
